# HT1080 IDH1KD tx: qHTS for induction of synthetic lethality in tumor cells producing 2HG: qHTS for the HT-1080-IDH1KD cell line. HT-1080 IDH1 knockdown viability, ATP luminescence, 48 h. Potency, µM (doses to about 46.1 µM), without a hit: top-dose activity, negative = toxicity, actives largely listed as cytotoxic. AID 686971, 2013. 360,000 tested, 2% active;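 further: 0% = DMSO wells and -100% = cell-free medium wells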
#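 HT-1080-IDH1KD cells (IDH1 knocked down), 750/well in RPMI with 5% FBS, treated with compound 48 h at 37 degrees C. Viability by CellTiter-Glo luminescence, normalised to DMSO and no-cell wells; concentration-response curves classed.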
# DT40 TDP1 CPT: qHTS for Inhibitors of human tyrosyl-DNA phosphodiesterase 1 (TDP1): qHTS in cells in presence of CPT; chicken DT40 Tdp1-/-;hTDP1 cells + 20 nM CPT, ATP luminescence, 48 h; Potency, µM (doses to about 46.2 µM), for the others: at the highest dose activity change, negative = growth inhibition, most hits filed as inhibitors; 420,000 tested, 12% active; further: on the % scale 0 is the no-effect control and ±100 the full control effect; nearly all actives have a fitted effect of over 55% in size
#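 Cell growth measured by CellTiter-Glo luminescence after a minimum 48 h, 37 C compound exposure with 20 nM CPT in Tdp1-knockout DT40 cells stably expressing hTDP1, seeded 400/well; qHTS titration format.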
# HT1080NT lethal: qHTS for induction of synthetic lethality in tumor cells producing 2HG: qHTS for the HT-1080-NT fibrosarcoma cell line | HT-1080-NT fibrosarcoma viability, CellTiter-Glo ATP luminescence, 48 h | Potency, µM (highest dose often 46.1 µM), for the others: at the highest dose activity, negative = less viability, hits mostly cytotoxic | 360,000 tested, 1.6% active | AID 686970, 2013;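 further: NT is the 2HG producing partner of a matched IDH1 knockdown line; 0% = DMSO-treated cells and -100% = media-only wells without cells; nearly all actives have a fitted effect of over 55% in size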
#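 750 cells/well, RPMI + 5% FBS; 2 h settle, compound pin-transfer, 48 h at 37 degrees C. CellTiter-Glo 10 min RT, luminescence. Normalized to DMSO and media-only wells.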
# HepG2 viability: qHTS for Inhibitors of TGF-b: Cytotox Counterscreen | HepG2 CAGA-GFP viability, ATP luminescence, 18 h | Potency, µM (titrated, usually from 46.1 µM), without a hit: top-dose activity change, negative = cytotoxicity, actives largely listed as cytotoxic | 410,000 tested, 0.76% active | AID 588856, 2011
#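 CellTiter-Glo luminescence gave cytotoxicity after 18 hours at 37 degrees C. The cells were HepG2 CAGA-GFP in 1% FBS DMEM, stimulated with 500 pg/mL TGF-beta after compound addition. %Activity was normalised to no-cell wells (complete cell-killing) and DMSO (no toxicity), and curves were fitted and classified.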
# TGFb SMAD3 inh: qHTS for Inhibitors of TGF-b; HepG2 CAGA-GFP TGF-b/SMAD3 reporter, GFP fluorescence, 18 h; TGF-beta stimulated, 500 pg/mL final; Potency, µM (titrated, usually from 46.1 µM), for the others: at the top dose activity, negative = inhibition, actives largely listed as inhibitors; 410,000 tested, 1.2% active; further: on the % scale 0 is the no-effect control and ±100 the full control effect; nearly all actives have a fitted effect of over 65% in size
#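 Cell-based qHTS in HEPG2 carrying a CAGA-GFP Smad reporter; compounds added before 500 pg/mL final TGF-beta, 18 h incubation at 37 degrees C, GFP fluorescence quantified per cell by imaging cytometry.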
# DT40 TDP1 no CPT: qHTS for Inhibitors of human tyrosyl-DNA phosphodiesterase 1 (TDP1): qHTS in cells in absence of CPT; AID 686978, 2013; Potency, µM (highest dose often 46.2 µM), without a hit: top-dose activity change, negative = growth inhibition, usual class: inhibitors; 420,000 tested, 15% active; DT40 Tdp1-/- hTDP1 cells, no CPT, ATP luminescence, 48 h; further: on the % scale 0 is the no-effect control and ±100 the full control effect; nearly all actives have a fitted effect of over 55% in size
#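 Stably hTDP1-transfected Tdp1-null chicken DT40 cells were treated with library compounds minus camptothecin and grown for at least 48 hr at 37 °C, after which cellular ATP was quantified by luminescence.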
# * hit, by the source's call; ? = inconclusive; · = no result shown; [ ] = dose if it differs, or a comment. An excerpt weighted towards active compounds, which were near 17% of everything screened. The call rests on the fitted dose curve; in most records, active means well fitted curve in the direction sought with a large enough effect; inconclusive means small, poorly fitted or top-dose-only effect, or another doubt; inactive means no such curve, though single readings can be large; an effect the other way counts as inactive or inconclusive. Potency means the concentration at half of the fitted maximal effect.
SMILES,HT1080 IDH1KD tx,DT40 TDP1 CPT,HT1080NT lethal,HepG2 viability,TGFb SMAD3 inh,DT40 TDP1 no CPT
C=CCc1ccccc1OCCSc1nc(-c2ccccc2F)nc2cc(=O)[nH]n12,·,16.4µM*,·,-24.4%,17.8µM*,20.6µM*
CCc1ccc(NC(=O)N2CCC(N3CCN(Cc4ccc(C)cc4)C(=O)C3=O)CC2)cc1,·,-21.6%,·,1.1%,-23.4%,-19.4%
COC(=O)c1ccc2nc(-c3cccc(Cl)c3)c(Cc3cccc(Cl)c3)n2c1,-1.5%,4.61µM*,5.3%,·,·,?
Cc1ccc(/C=N/NC(=O)c2c[nH]c3ccccc23)s1,-1.9%,-22.1%,-2.4%,-20.1%,?,?
COc1cccc(CNC(C)(C)CO)c1OCc1ccc(Cl)cc1,-7.1%,-20.2%,-12.1%,-14.6%,?,?
COc1ccc(/C=C/C(=O)NC2CCCCCCC2)cc1S(=O)(=O)N1CCOCC1,?,20.6µM*,?,-17.7%,?,20.6µM*
Cc1cc(C(=O)COC(=O)c2cc(Cl)c(O)c(Cl)c2)c(C)n1C,-0.1%,-15.9%,-1.6%,-33.9%,-24.9%,-3.8%
CC(C)(C)c1ccc(-c2nc(NC(=O)CSc3ncnc4sc5c(c34)CCCC5)ns2)cc1,·,?,·,0.3%,0.1%,4.11µM*
NC(=O)C1CCCN(C(=O)c2cccc(NC(=O)c3cccs3)c2)C1 (configuration not stated),14.9%,-9.5%,18.8%,-11.9%,-1.8%,-8.3%
COc1ccc(C2C(C(=O)Nc3ccc(C)cc3C)=C(C)Nc3nc(SC)nn32)cc1OC (configuration not stated),·,-11.5%,·,11.0%,-3.9%,-13.7%
Cc1cc2nc(N=C(N)N)nc(C)c2cc1C,-0.1%,14.6µM*,-22.1%,0.9%,-11.0%,8.2µM*
Cc1ccccc1OCc1nnc(SCc2cc(=O)c3cc(F)ccc3[nH]2)n1C,·,13µM*,·,-9.8%,-6.4%,11.6µM*
CC[C@@]1(O)C(=O)OCc2c1cc1n(c2=O)Cc2cc3c(CN(C)C)c(O)ccc3nc2-1,2.06µM*,0.146µM*,1.16µM*,-28.2%,?,0.184µM*
CCCC(=O)Nc1ccc(-c2nc3ncccc3o2)cc1C,·,-16.6%,·,-12.2%,0.1%,-14.7%
CC(=O)NC1=NN(C(C)=O)C(C)(c2ccco2)S1 (configuration not stated),23.1µM*,-7.4%,?,2.1%,5.5%,-17.3%
CCc1cccc(C)c1NC(=O)C1CCN(S(=O)(=O)c2c(C)noc2/C=C/c2c(C)cc(C)cc2C)CC1,·,?,·,2.8%,-3.4%,10.3µM*
Cc1ccc(C)c(N2CCN(C(=O)Cn3c(C)c4cnn(-c5ccccc5)c(=O)c4c3C)CC2)c1,·,5.17µM*,·,-24.1%,?,2.91µM*
Cc1ccc(C)c(S(=O)(=O)N2CCN(C(=O)c3cccnc3)CC2)c1,8.9%,-5.0%,5.1%,-2.1%,-14.2%,1.6%
CCOC(=O)c1c(-c2ccccc2)oc2ccc(NS(=O)(=O)c3ccc(C)cc3)cc12,·,2.91µM*,·,-59.6%,?,2.91µM*
CC(=O)c1ccc(NC(=O)c2cc(C)nn2-c2ccccc2)cc1,·,?,·,-22.3%,·,?
COc1ccc(S(=O)(=O)N2CCc3ccccc32)cc1C(=O)O,-0.1%,1.7%,0.2%,-4.5%,9.2%,-2.8%
COc1cccc2cc(C(=O)NC3CC4CCC3C4)oc12 (configuration not stated),-1.2%,?,-1.4%,-6.6%,-0.4%,?
O=S(=O)(c1ccc(N2CCN(S(=O)(=O)c3ccccc3)CC2)nc1)N1CCCC1,-4.8%,7.7%,3.2%,-9.9%,4.8%,-8.3%
COc1ccc(/C=C/C(=O)Nc2cccc(S(=O)(=O)N3CCOCC3)c2)cc1OC,1.1%,?,-1.1%,-2.6%,13.8%,16.4µM*
OC(c1ccc2c(c1)CN(Cc1cccc3nccnc13)CCO2)C1CCCCC1 (configuration not stated),·,5.7%,·,·,·,-19.3%
SMILES,HT1080 IDH1KD tx,DT40 TDP1 CPT,HT1080NT lethal,HepG2 viability,TGFb SMAD3 inh,DT40 TDP1 no CPT
CC(=O)NCCNc1ncnc2ccc(-c3ccc(C(=O)N(C)C)cc3)cc12,·,4.7%,·,·,·,-5.2%
COCCn1cc(C(=O)N2CCN(C)CC2)c2c3ccccc3n(C)c2c1=O,-0.1%,-4.4%,6.5%,5.8%,-23.4%,?
CN1CCN(C(=O)c2cc3cc(F)ccc3[nH]2)CC1,-2.7%,?,-9.4%,18.1%,18.1%,-16.7%
CCCC(=O)N(c1ccc2oc(-c3ccccc3)c(C(=O)OCC)c2c1)S(=O)(=O)c1ccc(C)cc1,·,?,·,-0.6%,-21.0%,5.8µM*
O=C(C1=C[C@H](c2ccc(Br)cc2)C[C@H](OCCCCO)O1)N1CCN(Cc2ccc3c(c2)OCO3)CC1,-18.0%,18.4µM*,-19.4%,-18.6%,-26.2%,16.4µM*
COc1ccc(C2COc3cc(O)ccc3C2)c(OC)c1O (configuration not stated),?,18.4µM*,?,-14.9%,-17.3%,16.4µM*
Oc1ccc(F)c2cccnc12,0.0%,13µM*,?,0.6%,?,14.6µM*
COc1cccc(-c2nn(-c3ccccc3)cc2CN(C)Cc2ccno2)c1,-20.5%,20.6µM*,-10.7%,3.0%,-7.6%,20.6µM*
Cc1nc2sc3c(NCc4ccco4)ncnc3c2c2c1COC(C)(C)C2,?,?,-13.3%,-20.4%,-7.1%,23.1µM*
CN1C(=O)[C@H]2[C@@H](/C=C/c3ccccc3)N3C(=O)CN(Cc4ccccn4)C(=O)[C@@]3(C)[C@H]2C1=O,11.9%,0.8%,12.6%,-50.1%,?,-4.4%
Cn1c(=O)c2c(nc(NCc3ccco3)n2CC(O)COc2ccccc2)n(C)c1=O (configuration not stated),-3.6%,?,1.3%,-27.1%,-25.0%,9.2µM*

# Source: PubChem (National Center for Advancing Translational Sciences (NCATS))
